# Mot1-301 SUMO: SUMOylation pathway inhibition by Mot1-301 growth rescue; S. cerevisiae Mot1-301 growth rescue, ATP luminescence, 38.5C; percent above DMSO median, 100 means doubled; growth rescue, % at 18.8 µM; 320,000 tested, 1% active;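 active = every valid replicate shows activation above 250% relative to neutral control wells; inactive = the rest, any valid replicate at or below 250%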;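 also: OY570 slx delta 5 strain wells were the positive control but not used for scaling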
# IDE inh: cellular human IDE inhibition; P14735; HEK cells, FAbetaB cleavage, fluorescence polarization; inhibition, % at 5.59 µM; 320,000 tested, 0.41% active;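 active = percent inhibition above the average of all tested compounds plus 3 SD, set per screening campaign, cut at about 16% in these data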;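 also: IDE supplied by intact live HEK cells; FP after avidin binding of uncleaved biotin substrate so inhibition keeps polarization high; 0% = DMSO wells and 100% = 60 µM reference IDE inhibitor Ii1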
# HDAC3 inhib: human HDAC3 inhibition; inhibition, % at 8.3 µM; recombinant HDAC3, fluorogenic peptide/trypsin coupled, fluorescence; 320,000 tested, 0.15% active; O15379; in the data active = inhibition above about 26%, passing the limit was not always enough
# IDE act: activators of human insulin-degrading enzyme in cells; P14735; HEK cells, FAbeta-B cleavage, fluorescence polarization; 0% vehicle, 100% cell-free pure enzyme wells; activation, % at 5.96 µM; 340,000 tested, 0.073% active; AID 493087;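 active = activation above the mean of all tested compounds plus 3 SD, set per screening campaign, cut at about 17% in these data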
# LANA-H2B inh: blocks KSHV LANA binding to histone H2A/H2B | Q9QR71 | cell-free LANA-H2A/H2B peptide, fluorescence polarization | inhibition, % (test concentration not listed) | 320,000 tested, 0.6% active | AID 2629; in the data active = inhibition mostly above about 10%, no sharp cut-off; inactive = mostly below about 6.7%
# Mot1 SUMO dose: inhibits SUMO pathway, affecting Mot1-301 yeast growth | shares compounds with Mot1-301 SUMO | growth activity, percent, % at 42 µM | 2,300 tested, under 10 active | S. cerevisiae Mot1-301 galactose growth, ATP luminescence, 24 h; -100 = growth of slx-deleted rescue strain | AID 493004;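 active = Signal drops as the depositor expects, and the fitted half-maximal dose is no more than ten times the top valid tested dose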;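 also: more negative values mean stronger growth rescue toward the control strain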
# * marks the source's active call; other numbers are inactive results; u = inconclusive; x = no result given; + = active, no number. Most compounds without a hit are left out; they make up all but 2.1% or so of the library.
SMILES,Mot1-301 SUMO,IDE inh,HDAC3 inhib,IDE act,LANA-H2B inh,Mot1 SUMO dose
COc1ccc(-c2nc(C#N)c(NC(C)c3ccccc3)o2)cc1OC (stereo not given),417*,-1,-12,0,0,1
O=C(NCc1csc(-c2cccs2)n1)Nc1ccc(F)cc1F,438*,8,-11,2,-6,0
Cc1ccccc1-n1ccnc1SCC(=O)Nc1cccc(S(=O)(=O)NC2=NCCC2)c1,3,3,3,2,-1,x
CN1C(=O)/C(=C/c2ccc(OCc3ccc(F)cc3)cc2)N(C)C1=S,0,0,-5,2,2,x
O=C(O)/C=C/c1cccnc1,399*,0,-6,3,-5,0
Cc1cc(C)c(C)c(OCCN2CC(C)OC(C)C2)c1 (stereo not given),17,-4,-2,-1,0,x
CC(C)(C)n1cnc2cc(NC(=O)c3ccc(Cl)cc3)ccc21,562*,-2,-2,2,-1,-1
CCN(CC)S(=O)(=O)c1ccc(NC(=O)C(C)N(c2ccccc2)S(C)(=O)=O)cc1 (stereo not given),+,-3,4,0,-3,0
O=C(OCCCOC(=O)c1cc[n+]([O-])cc1)c1cc[n+]([O-])cc1,-5,0,-5,3,1,x
Cc1ccc(C(=O)N/C(=C\c2cccs2)C(=O)NCc2ccncc2)cc1,612*,1,7,0,-1,1
CCOC(=O)/C=C(\C)N1N=C(c2ccccc2)CC1c1ccccc1 (stereo not given),x,5,1,4,-1,x
Cc1sc(NC(=O)c2ccc(F)cc2)c(CN2CCCCCC2)c1C,497*,5,1,-5,-3,1
COc1ccc(NC(=O)/C(C#N)=C/c2ccc(Br)o2)cc1,9,-1,6,4,-2,x
CC(=O)C1=C(C)NC(SCC(=O)c2ccc(-c3ccccc3)cc2)=C(C#N)C1c1cccnc1 (stereo not given),-3,4,-5,x,0,x
CCN(C(=O)COC(=O)c1c(-c2ccccc2)noc1C)c1c(N)n(Cc2ccccc2)c(=O)[nH]c1=O,413*,-1,-6,2,-1,0
Cc1ccc(NC(=O)Nc2ccno2)cc1,32,6,8,x,-4,x
CCCc1cc(=O)oc2c3c(c4c(c12)OC(C)(C)C=C4)OC(C)C(C)C3O (stereo not given),779*,5,u,-8,-1,0
COc1ccccc1CN1C(=O)CN(C2CCCCCC2)C(=O)C1c1ccc(F)cc1 (stereo not given),-10,0,-2,6,-4,x
Cc1cccc(N(CC(=O)NCC2CCCO2)C(=O)CCC(=O)Nc2nccs2)c1 (stereo not given),-18,-19,1,-3,3,x
COc1cccc(C(=O)Nc2nc(C)cs2)c1,0,4,4,-4,3,x
Cc1ccccc1Nc1c([N+](=O)[O-])ccc2c1=NC1(CCCCC1)N=2,768*,2,-4,9,-2,0
Cc1cc(N=Cc2cc(Br)ccc2O)no1,6,0,-10,5,3,x
NC(=O)C1CCN(C2CC(=O)N(c3ccc(F)c(Cl)c3)C2=O)CC1 (stereo not given),649*,4,-6,6,6,-1
COc1cccc2[nH]c(=O)c(-c3ccccc3)cc12,453*,0,-5,-2,-2,-1
COc1ccccc1/C=C/C(=O)N1CCc2cc(OC)c(OC)cc2C1C (stereo not given),389*,0,6,-1,1,0
SMILES,Mot1-301 SUMO,IDE inh,HDAC3 inhib,IDE act,LANA-H2B inh,Mot1 SUMO dose
S=C(NCCc1c[nH]c2ccccc12)NC1CCCC1,3,1,1,3,-5,x
COCCN(C(=O)c1ccccc1Oc1ccccc1)c1c(N)n(CC(C)C)c(=O)[nH]c1=O,-6,0,2,3,1,x
Cc1c(C(=O)OCC(=O)Nc2ccc(S(N)(=O)=O)cc2)oc2c1ccc1ccccc12,500*,-9,-3,-5,0,-1
CCc1ccccc1NC(=O)N[C@@H](C)C(=O)OC,650*,-4,-3,-3,2,0
CCN(CC)C(=O)COC(=O)C1=NN(c2cc(C)ccc2C)C(=O)CC1,9,-1,0,1,-2,x
C/C(CC(=O)Nc1cccnc1)=N\NC(=O)C(C)Oc1ccc(Cl)cc1Cl (stereo not given),671*,1,2,2,-1,0
COc1ccc(CCNC(=O)C2CCN(S(=O)(=O)c3ccc(C)cc3)CC2)cc1OC,-11,x,-6,4,-1,x
O=C(COC(=O)COc1ccccc1Cl)Nc1ccccc1OC(F)F,578*,-1,0,0,-4,1
C[C@@H](NC(=O)c1nc[nH]c1C(=O)N[C@@H](Cc1ccccc1)C(=O)OCc1ccccc1)c1ccccc1,-10,9,-4,3,3,x
CC(C)(C)NC(=O)CC1C(=O)NCCN1Cc1c(F)cccc1Cl (stereo not given),836*,1,4,-2,-6,1
CC(=O)N1C(C(=O)O)Cc2c([nH]c3ccccc23)C1(C)C (stereo not given),-9,-3,-1,-4,0,x
CC(C)(O)CC[C@@H](O)[C@](C)(O)[C@H]1CC[C@@]2(O)C3=CC(=O)[C@@H]4C[C@@H](O)[C@@H](O)C[C@]4(C)[C@H]3CC[C@]12C,-10,2,-3,1,-6,x
Fc1ccccc1-n1cc(-c2ccccc2)[nH]c1=S,450*,-2,-6,1,-3,0
COc1ccc(C2C(C(C)=O)=C(O)C(=O)N2CCO)c(OC)c1 (stereo not given),893*,1,9,-1,0,1
CCC(Oc1cc(Cl)ccc1Cl)C(=O)N1CCCN(C)CC1 (stereo not given),-12,x,10,4,4,x
CCOc1cc(C(=S)N2CCOCC2)ccc1OC(=O)c1ccc(C)cc1,414*,8,-2,3,0,-1
O=C(O)c1ccc(/C=N/NC(=O)c2cc(-c3ccc4c5c(cccc35)CC4)n[nH]2)cc1,+,4,9,3,4,0
O=C(NCC1CCCO1)c1nn2c(C(F)(F)F)cc(-c3cc(Br)cs3)nc2c1Br (stereo not given),472*,1,1,5,-3,0
Cc1ccc(/C=C2\SC(N3CCCC3)=NC2=O)cc1,477*,-2,11,x,-4,-1
CCCOc1ccc(C(=O)NCc2ccco2)cc1,685*,-1,-1,5,-1,0
CCc1cccc(C)c1NC(=O)CSc1nnc(-c2cc3cc(Br)ccc3o2)n1CC,+,4,1,5,9,0
COc1ccc(C(=O)COc2ccc3ccc(=O)oc3c2)cc1,426*,4,x,6,-4,0
COc1ccc(OC)c(S(=O)(=O)N2CCCC(C(=O)NCc3ccco3)C2)c1 (stereo not given),175,-19,-1,0,3,x
COc1ccc(NC(=O)C(c2ccccc2)N2CCN(c3ccccn3)CC2)cc1Cl (stereo not given),755*,4,0,-6,1,1
Cc1cc(NC(=O)CCC(=O)N(CCC(C)C)C(C(=O)NCC2CCCO2)c2ccccc2C)no1 (stereo not given),16,2,1,-2,6,x
